“And” between values parts separate entries of the source, which are not always exact repeats. Equal entries are not always repeated. Hit rate of the full screen: of about 150,000 compounds, about 6,500 (4.3%) were called active. Inconclusive results (about 12%) are left out. The sample holds actives, similar compounds and a random draw of the others, so the mix is not that of the screen. The call rests on the fitted dose curve; in most records, active means well fitted inhibition curve with a large enough effect (not every such curve was filed as active); inconclusive means small, poorly fitted or top-dose-only effect, or another doubt; inactive means no such curve, though single readings can be large or run the other way. A structure can be active in one record and inactive in another.
On the % scale 0 is the no-effect control and ±100 the full control effect; potency means the concentration at half of the fitted maximal effect.

Chain of 15-hydroxyprostaglandin dehydrogenase [NAD(+)] (Homo sapiens) (P15428 whole entry, looked up): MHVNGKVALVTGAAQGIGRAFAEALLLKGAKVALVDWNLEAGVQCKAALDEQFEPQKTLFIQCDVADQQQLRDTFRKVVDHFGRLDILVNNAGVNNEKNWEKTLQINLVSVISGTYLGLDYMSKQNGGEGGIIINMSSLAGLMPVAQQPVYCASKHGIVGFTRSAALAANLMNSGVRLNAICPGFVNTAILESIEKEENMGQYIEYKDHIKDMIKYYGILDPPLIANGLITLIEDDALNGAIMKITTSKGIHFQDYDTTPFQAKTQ

In this assay the target is 15-hydroxyprostaglandin dehydrogenase [NAD(+)] (Homo sapiens) (UniProt P15428). Description: qHTS Assay for Inhibitors of HPGD (15-Hydroxyprostaglandin Dehydrogenase). Particulars: purified HPGD, NADH fluorescence kinetic, PGE2 substrate; activity change, negative = inhibition: active compounds read low. An outline of the steps:
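NADH formation kinetics: reaction with 30 uM PGE2 and 1 mM NAD+ (final), 20 nM enzyme, Tris-HCl pH 8 with Tween 20, after 15 min compound preincubation at room temperature. Fluorescence change, last versus first of five reads.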
(qHTS replaces the single test concentration by a dilution series.)
With `CCCC/S(C)=N/S(=O)(=O)c1ccc(C)cc1` (centres undefined), the activity change, negative = inhibition was 1.3% (inactive). Same read-out and setting: the value for `O=C(Nc1nc(-c2ccc3c(c2)OCO3)cs1)c1ccncc1` was -1.69% (inactive); that for `CCCCNC(=O)C1CCC(CNS(=O)(=O)c2ccc(NC(C)=O)cc2)CC1` (centres undefined) was -26.6% (inactive).

As to `C/C(Cc1ccccc1)=N\NC(=O)CNC(=O)c1cccc(Br)c1`, the activity change, negative = inhibition is -6.55% (inactive). Turning to `Cc1ccc(-n2c(N)c(C(=O)N3CCOCC3)sc2=S)c(C)c1`, the Potency is 7.94 µM (active). Turning to `O=C(c1ccc2c(c1)OCO2)N1CCOCC1`, the Potency is 14.1 µM (active). For the molecule `O=C(CC(=O)N/N=C\c1cccc(Cl)c1Cl)NCc1ccccc1`, the activity change, negative = inhibition was -9.68% (inactive). For `O=C(NCCOc1ccccc1Cl)C(=O)Nc1ccccc1`, the activity change, negative = inhibition was -2.3% (inactive). With `Cn1cnc([N+](=O)[O-])c1Nc1ccccc1O`, the activity change, negative = inhibition is -2.73% (inactive). `CCCCC(=O)Nc1ccc(C(=O)Nc2cc(C(F)(F)F)ccc2Cl)cc1`: the activity change, negative = inhibition is -6.97% (inactive).

`CCCCC(=O)Nc1ccc2c(c1)OCCO2`: the Potency is 25.1 µM (active). For the molecule `CNS(=O)(=O)c1ccc(N2CCCC2=O)c([N+](=O)[O-])c1`, the activity change, negative = inhibition is -12.5% (inactive).

Take `COc1ccc(C)cc1NC(=O)CSc1ccc(Cl)cc1`: the activity change, negative = inhibition is -13.4% (inactive).

Consider `S=c1[nH]nc(-c2ccccc2)n1/N=C/c1c[nH]c2ccccc12`, for which the Potency is 2 µM (active). As to `COc1ccc2[nH]cc(CCNc3ncnc4ccc(-c5ccccc5CN(C)C)cc34)c2c1`, the activity change, negative = inhibition was -13.3% (inactive). `Cc1ccc(S(=O)(=O)N2CCC(C(=O)N[C@@H](C)C(=O)NCc3ccco3)CC2)cc1`: the activity change, negative = inhibition is -1.88% (inactive). Still for that read-out and setting: for `Cc1ccc(-c2c(C)n([O-])c3c([n+]2=O)CCC3)cc1` the value was -24.7% (inactive). Turning to `Cc1ccc(C(=O)OCC(=O)NCc2ccc3c(c2)OCO3)s1`, the activity change, negative = inhibition was -10.3% (inactive). On the same count and under the same terms, for `CCc1ccc(NC(=O)CC2C(=O)NCCN2C(=S)Nc2ccccc2)cc1` (centres undefined) the value was -10.9% (inactive).

As to `CCCCC(CC(C)O)c1n[nH]c(=S)n1-c1ccccc1` (centres undefined), the activity change, negative = inhibition was -3.38% (inactive). Still for that read-out and setting: the value for `COCCNc1nc(N)c([N+](=O)[O-])c(NCCO)n1` was -10.5% (inactive). On the same count and under the same terms, for `CCN(CC)S(=O)(=O)c1cc([N+](=O)[O-])ccc1N=Nc1c(O)n(C)c2ccccc12` the value was -5.63% (inactive); for `CCc1cccc(C)c1NC(=O)CSc1nnc(-c2ccco2)n1N`, -10.6% (inactive).

For `Oc1c(Cl)cc(Cl)c(Cl)c1Cc1c(O)c(Cl)cc(Cl)c1Cl`, the Potency is 35.5 µM (active); the activity change, negative = inhibition is -15.8% (inactive) and -6.53% (inactive). In the case of `COC(=O)c1ccc(NC(=O)Nc2ccc(C)cc2)cc1`, the activity change, negative = inhibition was -17.3% (inactive). Still for that read-out and setting: the value for `COc1cc(Cl)c(S(=O)(=O)n2cnc(C)c2)cc1Cl` was 0.989% (inactive); that for `CCOC(=O)CSc1nc2c(c(=O)n(C)c(=O)n2C)n1Cc1ccccc1F` was -4.76% (inactive).

As for `CCS(=O)(=O)Nc1ccc(C2=NN(S(=O)(=O)c3ccc(F)cc3)C(c3ccco3)C2)cc1` (centres undefined), the Potency is 12.6 µM (active). For `CCCN(CCC)C(=S)Nc1cc(C(=O)OC)ccc1C(=O)OC`, the activity change, negative = inhibition was -9.23% (inactive). Still for that read-out and setting: the value for `Cc1ccc(-c2cn3cc([N+](=O)[O-])ccc3n2)cc1` was -11.8% (inactive). For the molecule `CCCCOC(=O)c1ccc(NC(c2ccc(C)cc2)P(=O)(OC)OC)cc1` (centres undefined), the activity change, negative = inhibition was -21.8% (inactive). On the same count and under the same terms, the value for `Cc1nnc(SCC(=O)NCc2cccs2)[nH]c1=O` was -0.933% (inactive). With `O=C(CCCOc1ccccc1)NCc1ccco1`, the Potency was 12.6 µM (active). For the molecule `CN(C)c1ccc(-n2cccc2/C=N/n2cnnc2)cc1`, the activity change, negative = inhibition was -4.13% (inactive). For `O=C(NCC1CCCO1)/C(=C/c1ccc(Cl)cc1)NC(=O)c1ccccc1` (centres undefined), the activity change, negative = inhibition was -23% (inactive). Regarding `Cc1onc(-c2c(Cl)cccc2Cl)c1C(=O)c1c[nH]c(C(=O)NC2CC2)c1`, the activity change, negative = inhibition was -1.05% (inactive). The same measure, in the same setting: for `Cc1ccc2nsnc2c1NC(=O)c1ccccc1[N+](=O)[O-]` the value was -15.8% (inactive); for `N#Cc1ccc(C(=O)Nc2nc(-c3cccs3)c(C(=O)C(F)(F)F)s2)cc1`, 3.33% (inactive); for `CCOC(=O)Cc1csc(SCC(=O)NC(C)C23CC4CC(CC(C4)C2)C3)n1` (centres undefined), -15.9% (inactive). Consider `CC(C)Cc1cc(C(=O)Nc2cc(Br)ccc2O)no1`, for which the Potency is 25.1 µM (active). On to `CCn1c(Cc2cccs2)nnc1SCC(=O)c1ccc(C)cc1`, for which the Potency is 15.8 µM (active).

On to `CSc1nc(C)cc(SC(C(C)=O)C(=O)Nc2ccccc2)n1` (centres undefined), for which the Potency was 25.1 µM (active). As to `CCOC(=O)c1nnn(-c2nc(OC)nc(N(C)C)n2)c1-c1ccccc1`, the activity change, negative = inhibition is -1.76% (inactive). On to `O=C(c1cc(-c2cccs2)on1)N1CCCCC1`, for which the Potency is 1.78 µM (active).

For `O=C1c2ccccc2S(=O)(=O)N1CC(O)Cn1c2ccccc2c2ccccc21` (centres undefined), the Potency is 8.91 µM (active). `Cc1ccc(-c2csc3nnc(SCC(=O)NCc4ccco4)n23)cc1`: the activity change, negative = inhibition is -10.8% (inactive). `CCCCC/C=C\CC1OC1CCCCCCCC(=O)O` (centres undefined): the activity change, negative = inhibition is -7.93% (inactive). `COc1ccc(S(=O)(=O)NC(C)C)cc1C(=O)NC1CCCCC1`: the activity change, negative = inhibition is -17.6% (inactive). Still for that read-out and setting: for `O=C(NC(=S)NC1CCSC1=O)c1ccccc1F` (centres undefined) the value was -13.4% (inactive).

For the molecule `COc1ccc(N2CCN(c3ccc([N+](=O)[O-])cc3Cl)CC2)cc1`, the activity change, negative = inhibition was -1.48% (inactive). On the same count and under the same terms, the value for `CC(Sc1nc2cc(Cl)ccc2s1)C(=O)Nc1ccc2c(c1)OCO2` (centres undefined) was -22.7% (inactive); that for `COC(=O)C1(C(C)=O)CC2=CC[C@H]3C(=O)N(c4ccccc4)C(=O)[C@H]3[C@@H]2Cc2ccccc2[C@@H]1C[N+](=O)[O-]` (some centres undefined) was -2.53% (inactive) and -4.27% (inactive). `COC(=O)/C(=C1\Oc2ccc(C(C)(C)C)cc2S1)C(F)(F)F`: the activity change, negative = inhibition was -12.2% (inactive).

As for `CC(=O)NS(=O)(=O)c1ccc(NC(=O)C2C3C=CC(C3)C2C(=O)O)cc1` (centres undefined), the activity change, negative = inhibition is -3.59% (inactive). On the same count and under the same terms, the value for `C/C(=C/C(=O)N1CCN(C)CC1)C(=O)O` was 4.4% (inactive). As to `Cc1ccc(NN=C2C(=O)OC(C)(C)OC2=O)c(C)c1`, the activity change, negative = inhibition is -9.59% (inactive). Same read-out and setting: the value for `O=C(COC(=O)c1ccc(Cl)nc1)NCc1ccc2c(c1)OCO2` was -9.81% (inactive); that for `COc1ccccc1NC(=O)C1=C(C)NC2=C(C(=O)CCC2)C1c1ccc(C)o1` (centres undefined) was -4.54% (inactive). On the same count and under the same terms, the value for `COc1ccc(OCC(=O)N2CCOCC2)cc1` was 4.8% (inactive). On the same count and under the same terms, for `Cc1cccc(NC(=S)N(CCN(C)C)C(C)c2ccco2)c1` (centres undefined) the value was -15.4% (inactive).

In the case of `O=C1C=C(c2ccccc2)CCC1`, the activity change, negative = inhibition was -3.18% (inactive). Same read-out and setting: the value for `CS(=O)(=O)Nc1cccc(C2=NN(S(=O)(=O)c3ccccc3)C(c3cccs3)C2)c1` (centres undefined) was -7.08% (inactive). On the same count and under the same terms, the value for `CCOc1cccc(NC(=O)C2CCCN(S(=O)(=O)c3ccc(OC)cc3)C2)c1` (centres undefined) was -17% (inactive). For the molecule `CC1(C)CC(=O)C(N=Nc2ccc(S(=O)(=O)N3CCCCCC3)cc2)=C(O)C1`, the Potency is 25.1 µM (active).

Turning to `CC(=O)Nc1ccc(S(=O)(=O)NC2(C(F)(F)F)C(=O)Nc3c2c(=O)[nH]c(=O)n3Cc2ccccc2)cc1` (centres undefined), the Potency is 17.8 µM (active).

Regarding `Cc1ccc(O)c(-c2cc(C(=O)Nc3c(C)n(C)n(-c4ccccc4)c3=O)[nH]n2)c1`, the Potency was 20 µM (active). Turning to `Cc1nc2ccccc2c(=O)n1CCCn1ccnc1`, the activity change, negative = inhibition is -6.43% (inactive).

For the molecule `Cc1cccc(N2C(=O)SC(SC(=Nc3ccccc3)Nc3ccccc3)C2=O)c1` (centres undefined), the Potency is 14.1 µM (active). Consider `O=C(CN1C(=O)/C(=C\c2ccc(C(F)(F)F)cc2)Sc2ccccc21)NCc1ccco1`, for which the activity change, negative = inhibition is 33.1% (inactive). Same read-out and setting: the value for `COc1ccccc1N1CCN(C(=O)c2cc(-c3ccc(Br)cc3)on2)CC1` was -29.1% (inactive); that for `CCOC(=O)Nc1ccccc1N1C(=O)c2ccccc2C1=O` was -2.62% (inactive); that for `CC(=O)Nc1cccc(/C(C)=N/NC(=O)c2c(-c3ccccc3Cl)noc2C)c1` was -6.16% (inactive). Still for that read-out and setting: the value for `CCOc1cc(/C=N/O)cc(Br)c1OC` was -21.3% (inactive). With `O=C(O)c1cccc(N=NN2CCCCCC2)c1`, the activity change, negative = inhibition was -9.76% (inactive). For the molecule `COC(=O)c1cccc(NC(=O)CSc2nc(C)cc(=O)[nH]2)c1`, the Potency was 20 µM (active). As for `O=C(O)C1CC=CCC1C(=O)Nc1ccccc1C(=O)N1CCN(c2ccccc2)CC1` (centres undefined), the activity change, negative = inhibition is -1.15% (inactive). On to `CCCCCn1c(SCCC(C)C)nc2c1c(=O)[nH]c(=O)n2C`, for which the Potency is 20 µM (active). Take `CONc1nc2nonc2nc1NOC`: the activity change, negative = inhibition is -6.28% (inactive). Same read-out and setting: the value for `CCN(CC)CCNCc1ccc(OCc2ccc(Cl)nc2)c(OC)c1` was -2.75% (inactive). On the same count and under the same terms, the value for `Cc1n[nH]c(=S)n1/N=C/c1ccc(Br)o1` was -10% (inactive); that for `O=C(NCc1ccco1)c1ccc(Cn2c(=O)c3sccc3n(Cc3ccc(F)cc3)c2=O)cc1` was -17.7% (inactive). The same measure, in the same setting: the value for `CC(O)c1nc2ccccc2n1Cc1ccc([N+](=O)[O-])cc1` (centres undefined) was -6.78% (inactive); that for `Cn1cc(/C=C/c2nc3ccccc3c(=O)n2-c2cccc([N+](=O)[O-])c2)c2ccccc21` was -11.6% (inactive). Take `COc1cccc(C(=O)NNC(=O)c2ccccc2Br)c1`: the activity change, negative = inhibition is -0.052% (inactive). Same read-out and setting: for `Cc1ccc(Cn2ccc(NC(=O)c3cc(C(C)C)on3)n2)cc1` the value was -19.4% (inactive); for `O=C(Nc1ccccc1)c1cccnc1Nc1ccccc1`, -10.1% (inactive); for `CCCCCCn1c(SCC(=O)c2ccccc2)nc2c1c(=O)[nH]c(=O)n2C`, -21.9% (inactive).

With `CCOC(=O)c1c(NC(=O)C2CCN(S(=O)(=O)c3ccc(Cl)cc3)CC2)sc2c1CCCC2`, the activity change, negative = inhibition is -27.2% (inactive). As for `COc1cccc(CC(=O)N2CCc3nc(COc4ccccc4)c4c(c3C2)CO[C@@H](C)C4)c1`, the activity change, negative = inhibition was -2.54% (inactive). Turning to `O=C(OCC#CCSc1nnc(-c2ccncc2)o1)c1sc2ccccc2c1Cl`, the Potency is 20 µM (active). For the molecule `CCC1(C(=O)c2ccccc2)C(c2cccc([N+](=O)[O-])c2)C1(C(=O)OC)C(=O)OC` (centres undefined), the activity change, negative = inhibition is -4.68% (inactive). Still for that read-out and setting: for `Cc1cc(F)ccc1S(=O)(=O)Nc1ncnc2scc(-c3ccc(F)cc3)c12` the value was -6.93% (inactive).

Consider `CN(C)C(CNC(=O)CCCOc1ccccc1)c1ccco1` (centres undefined), for which the activity change, negative = inhibition is -16.9% (inactive).

(Values after PubChem BioAssay AID894 (National Center for Advancing Translational Sciences (NCATS), 2007).)
